# Measurements as given in PubChem BioAssay.
# A number with no mark means an inactive call. Activity calls are given as the source filed them.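 The calls were made as follows, unless noted: active = mean inhibition above 46.5%, the solvent-only control mean plus 3 SD; inactive = the rest.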
# Assays:
# [1] = system: transactivating tegument protein VP16 (Human herpesvirus 1); assay: VP16 transactivation reporter inhibitors, counter-screen for SRC2 inhibitor project, cell-based, luminescence, single concentration (AID 652007; in the data active = inhibition above about 36%); settings: cell-based VP16 transactivation luciferase reporter, at 8.9 µM, hits give high values
# [2] = target: Nuclear receptor coactivator 2 (Homo sapiens) (UniProt Q15596); assay: SRC2 coactivator transcriptional activity inhibitors, confirmation, cell-based, luminescence, HEK293, triplicate (AID 652008); settings: HEK293 GAL4-SRC2 luciferase reporter, at 8.9 µM, hits give high values;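 also: 0% = DMSO-treated cells and 100% = Gossypol at 36 µM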
# Nuclear receptor coactivator 2 (Homo sapiens), sequence (Q15596 whole entry, looked up, the tested form may be a part): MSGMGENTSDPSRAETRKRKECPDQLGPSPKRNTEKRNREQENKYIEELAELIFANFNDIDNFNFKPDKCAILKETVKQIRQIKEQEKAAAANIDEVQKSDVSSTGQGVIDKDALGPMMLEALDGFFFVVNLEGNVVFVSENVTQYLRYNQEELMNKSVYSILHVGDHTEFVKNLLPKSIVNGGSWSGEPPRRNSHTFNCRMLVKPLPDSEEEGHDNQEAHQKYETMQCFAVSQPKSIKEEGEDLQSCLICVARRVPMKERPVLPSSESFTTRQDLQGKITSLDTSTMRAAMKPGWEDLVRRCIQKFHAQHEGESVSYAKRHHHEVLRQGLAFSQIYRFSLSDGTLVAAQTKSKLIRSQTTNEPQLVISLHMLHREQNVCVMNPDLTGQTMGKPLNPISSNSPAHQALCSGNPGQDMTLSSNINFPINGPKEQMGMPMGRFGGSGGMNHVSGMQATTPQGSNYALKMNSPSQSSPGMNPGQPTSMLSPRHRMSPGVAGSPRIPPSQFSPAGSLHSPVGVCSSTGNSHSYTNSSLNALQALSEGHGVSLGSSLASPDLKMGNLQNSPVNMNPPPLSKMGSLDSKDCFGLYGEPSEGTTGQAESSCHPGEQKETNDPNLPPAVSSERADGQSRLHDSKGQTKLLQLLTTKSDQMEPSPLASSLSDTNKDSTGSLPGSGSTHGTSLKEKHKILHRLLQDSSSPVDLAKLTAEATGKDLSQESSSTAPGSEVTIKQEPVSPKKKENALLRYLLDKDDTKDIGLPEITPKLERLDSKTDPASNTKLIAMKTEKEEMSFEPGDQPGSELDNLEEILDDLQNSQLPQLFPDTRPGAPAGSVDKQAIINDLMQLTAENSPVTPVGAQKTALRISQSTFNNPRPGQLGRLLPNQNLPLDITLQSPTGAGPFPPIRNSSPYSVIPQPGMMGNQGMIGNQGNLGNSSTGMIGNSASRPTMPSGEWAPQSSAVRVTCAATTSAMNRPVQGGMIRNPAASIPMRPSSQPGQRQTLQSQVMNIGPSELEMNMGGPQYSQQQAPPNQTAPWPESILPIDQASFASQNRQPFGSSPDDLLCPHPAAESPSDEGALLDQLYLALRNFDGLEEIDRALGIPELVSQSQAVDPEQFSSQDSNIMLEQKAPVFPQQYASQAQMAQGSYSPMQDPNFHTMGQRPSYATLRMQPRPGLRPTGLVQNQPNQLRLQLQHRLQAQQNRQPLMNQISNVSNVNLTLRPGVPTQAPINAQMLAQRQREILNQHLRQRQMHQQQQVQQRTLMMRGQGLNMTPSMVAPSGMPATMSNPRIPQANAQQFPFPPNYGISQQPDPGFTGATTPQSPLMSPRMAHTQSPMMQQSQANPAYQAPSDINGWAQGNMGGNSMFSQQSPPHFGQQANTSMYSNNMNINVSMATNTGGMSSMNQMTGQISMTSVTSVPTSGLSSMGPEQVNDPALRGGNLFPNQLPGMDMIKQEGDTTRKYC
SMILES,inhibition [1],inhibition [2]
CC(=O)n1cc(N(C(=O)CCl)c2ccccc2)c2ccccc21,51.8% (active),50.5% (active)
O=C(Nc1nccs1)c1cc([N+](=O)[O-])ccc1Cl,12.7%,42.9%
COC(=O)c1ccc(-c2nc3cc(N)ccc3o2)cc1,-20.4%,49.8% (active)
Clc1ccccc1/C=C/c1nc(-c2ccccn2)no1,-11.4%,18.9%
CC(C)(C)n1nc(Cc2cccc3ccccc23)c2c(N)ncnc21,2.66%,29.4%
Cc1ccc(NCc2nnc(SCC(=O)c3ccccc3)n2Cc2ccco2)c(C)c1,-11.6%,-16.7%
CCNC(=O)COc1ccc(/C=C2\COc3ccccc3C2=O)cc1OC,3.8%,78.1% (active)
CCN1C=CC(=C2C(=O)c3ccccc3C2=O)C=C1,42.3% (active),58.6% (active)
O=C(O)COc1ccccc1/C=N/NC(=O)Cc1csc(Nc2cccc(C(F)(F)F)c2)n1,-15.7%,-14.6%
CN(C)Cc1ccc(-c2nc3cccc4c3n2CCNC4=O)cc1,-27.9%,6.56%
Cc1ccc(C2CC(c3cccs3)=NN2C(=O)CSC2=NCCS2)cc1 (stereo not given),17.9%,16.1%
Cc1ccccc1C(=O)N1CCN(c2ccc(NC(=O)c3ccccc3[N+](=O)[O-])cc2)CC1,-22%,12.1%
O=C(N/N=C/c1ccc([N+](=O)[O-])s1)c1ccccc1,34.9%,24.6%
COc1cccc(-c2ncn(CCc3ccccc3OC)c2CC(C)C)c1,-2.53%,18.6%
CCC1CSC(Nc2ccc(C(=O)/C=C/c3ccc(OC)c(OC)c3)cc2)=N1 (stereo not given),12.8%,39.9%
